# FMDV inh – High Throughput Screening for Foot and Mouth Disease Virus Antivirals; FMDV antiviral cell-based qHTS; Potency, µM (highest dose often 57.9 µM), inactives show at the top dose activity change, negative = inhibition, usual class: inhibitors; 410,000 compounds, 1.2% hits; AID 1159524, 2015; calls by dose curve; tested in HEK293T cells; further: read-out not given here; potency means the concentration at half of the fitted maximal effect; on the % scale 0 is the no-effect control and ±100 the full control effect; nearly all actives have a fitted effect of over 45% in size
# SARS PLP yeast – qHTS of Yeast-based Assay for SARS-CoV PLP; S. cerevisiae expressing SARS-CoV PLpro, growth rescue; Potency, µM (top dose mostly 32.9 µM), for inactives: at the highest dose activity, positive = growth rescue, usual class: activators; 330,000 compounds, 0.19% hits; AID 485353, 2010; calls by dose curve; further: potency means the concentration at half of the fitted maximal effect; 0% is about no effect; nearly all actives have a fitted effect of over 55% in size
# LASV entry inh – qHTS for Inhibitors of binding or entry into cells for Lassa Virus. Lassa virus pseudotype entry inhibition, cell reporter. Potency, µM (titrated, usually from 37.9 µM), for the others: at the highest dose activity change, negative = inhibition, hits mostly inhibitors. 300,000 compounds, 1.2% hits; calls by dose curve; tested in HEK293 cells; further: potency means the concentration at half of the fitted maximal effect; on the % scale 0 is the no-effect control and ±100 the full control effect; nearly all actives have a fitted effect of over 50% in size
# HCV inhibitor – qHTS Assay for Inhibitors of Hepatitis C Virus (HCV). Huh7.5.1 HCVcc-Cre infection, luciferase reporter, 44 h. Potency, µM (doses to about 41.8 µM), for the others: top-dose activity change, negative = inhibition, usual class: inhibitors. 340,000 compounds, 3.4% hits; active means well fitted inhibition curve with a large enough effect; inconclusive means small, poorly fitted or top-dose-only effect, or another doubt; inactive means no such curve, though single readings can be large or run the other way; further: potency means the concentration at half of the fitted maximal effect; on the % scale 0 is the no-effect control and ±100 the full control effect
#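 Antiviral activity was scored by luciferase reporter output from cells infected with HCVcc-Cre (~0.5 moi) in presence of compound, 44 h infection period, cells seeded 1,000/well 4 h prior.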
# HCMV antiviral – qHTS Assay for inhibitors of the human cytomegalovirus (HCMV); HFF cells, HCMV-luciferase reporter, 72 h; hits give low values; activity change, negative = inhibition, % at 57.5 µM; 410,000 compounds, 4.5% hits; AID 1259415, 2018; in the data active means activity change below about -60%; inconclusive means no clear call, values can overlap the other calls; inactive means above about -39%; further: on the % scale 0 is the no-effect control and ±100 the full control effect
#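 Two compound doses tested in HFFs infected with HCMV-luciferase, MOI 1 PFU/cell, 72 h at 37C. Lysate luminescence read with OneGlo; data normalized against buffer-only and 10uM Salinomycin inhibitor controls.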
# MARV entry inh – qHTS for inhibitors of binding or entry into cells for Marburg Virus; Marburg virus pseudotyped entry inhibition, cell reporter; Potency, µM (doses to about 37.8 µM), for inactives: at the highest dose activity change, negative = inhibition, usual class: inhibitors; 300,000 compounds, 1.8% hits; AID 540276, 2011; calls by dose curve; tested in HEK293 cells; further: potency means the concentration at half of the fitted maximal effect; on the % scale 0 is the no-effect control and ±100 the full control effect
# The depositor's hits bear a star; ? = inconclusive; . = no result shown; [ ] = another dose, or the depositor's remark. In the library only some 8% were active in any assay of this set; here they are far more common.
SMILES,FMDV inh,SARS PLP yeast,LASV entry inh,HCV inhibitor,HCMV antiviral,MARV entry inh
CNc1cc(C)c(C#N)c2nc3ccccc3n12,-27.5%,12.7%,10.5%,-15.0%,3.0,-5.2%
O=C(CCC1N=C2c3ccccc3N=C(SCc3cccc(F)c3)N2C1=O)NCc1cccs1 (centres undefined),?,.,-5.6%[46.1 µM],.,-9.0,.
Cc1ccc2nc3n(c(=O)c2c1)-c1cc2ccccc2cc1C(=O)NC3Cc1ccc(O)cc1 (centres undefined),?,.,.,.,-92.3*,.
COc1ccc(N2Cc3ccccc3C2=NC(=O)c2cncc(Br)c2)cc1,44.5%,1.7%,25.4%,2.5%,-81.4*,-5.5%
CC1CCc2[nH]c3ccc(C(=O)N(C)CC(=O)Nc4ccccc4C(F)(F)F)cc3c2C1 (centres undefined),-2.9%,?,?,-22.1%,-88.2*,?
O=C(N/N=C\c1ccc([N+](=O)[O-])s1)C1COc2ccccc2O1 (centres undefined),-17.8%,-1.4%,.,10µM*,-3.6,.
Cc1ccc(CCN=c2c([N+](=O)[O-])nn(-c3ccccc3)n2O)cc1,-20.5%,-4.6%,-1.9%,-27.0%,62.5,2.5%[46.1 µM]
CCOC(=O)c1ccc(NC(=S)N2CCCC(C)C2)cc1 (centres undefined),60.0%,-1.2%,-17.1%,-1.7%,?,17.5%[46.1 µM]
O=C(CNC(=O)c1ccccc1)Nc1ccc(Br)cc1C(=O)c1ccccc1,1.0%,-0.1%,-16.9%,?,-3.7,?
O=C(N/N=C\c1ccccc1OCc1ccccc1)c1ccco1,-8.7%,-24.9%,-15.1%,3.1%,133.2,-12.6%
COc1ccc(C(=O)Nc2ccccc2C(=O)N(Cc2ccco2)C(C(N)=O)C(C)C)cc1 (centres undefined),-2.6%,0.3%,?,-21.6%,-75.5*,?
CC1CC1C(=O)OCC(=O)Nc1cccc(Br)c1 (centres undefined),17.3%,0.6%,0.5%,-3.9%,-15.9,-1.9%[46.1 µM]
CCOc1cc(NC(=S)NCC2CCCO2)c(OCC)cc1NC(=O)c1cccc(C)c1 (centres undefined),3.16µM*,5.2%,?,?,-29.8,1.64µM*
CCOC(=O)C(C)Oc1cc(C)cc2oc(=O)c3c(c12)CCCC3 (centres undefined),?,-16.2%,?,10µM*,26.3,?
COc1cc(COc2ccc3c(C)c(Cc4ccccc4)c(=O)oc3c2)cc(OC)c1OC,?,1.3%,?,?,25.9,?
O=C(N/N=C/c1ccccc1)c1ccc(OCc2ccccc2)cc1,26.9%,-1.2%,.,-2.0%,30.1,.
COc1cccc(C(=O)NCC2Cc3c(F)ccc(-c4ncccn4)c3O2)c1OC (centres undefined),-10.0%,.,.,.,.,.
Cc1ccc(C)c(N2CCN(CCCNC(=O)Cn3ncc4c5ccccc5n(C)c4c3=O)CC2)c1,-12.5%,.,0.9%[46.1 µM],.,-60.3*,-9.2%[46.1 µM]
COc1ccc(-n2c(/C=C/c3c(C)[nH]c4ccccc34)nc3ccccc3c2=O)cc1,-17.8%,.,13.9%[46.1 µM],.,4.3,.
CCOc1ccc(NS(=O)(=O)c2ccc(NC(=S)NC(C)=O)cc2)cc1,23.0%,0.5%,?,?,-62.2*,-15.1%
CCC(C)NC(=O)CCC(=O)OC1O[C@H]2OC3(C)CC[C@H]4[C@H](C)CCC(C1C)C24OO3 (some centres undefined),-17.0%,-7.7%,.,?,-75.5*,.
CC(C)c1ccc(/C=C(\c2nc3ccccc3[nH]2)S(=O)(=O)c2ccccc2)cc1,10µM*,-3.0%,?,12.6µM*,-101.2*,?
O=C1NC(Cc2ccccc2)c2nc3cc(Cl)ccc3c(=O)n2-c2ncccc21 (centres undefined),?,.,.,.,-67.0*,.
O=C1NC(Cc2ccc(O)cc2)c2nc3ccc(F)cc3c(=O)n2-c2cc3ccccc3cc21 (centres undefined),?,.,.,.,-100.8*,.
Cc1cc(Br)ccc1NC(=O)COc1cc(=O)n(C)c2ccccc12,-3.2%,.,-0.1%[46.1 µM],.,-2.7,4.2%[46.1 µM]
SMILES,FMDV inh,SARS PLP yeast,LASV entry inh,HCV inhibitor,HCMV antiviral,MARV entry inh
C[C@]12C[C@@](C)(C=C1C=Cc1ccc(F)cc1)C(=O)C[C@H]2c1ccc(F)cc1,.,.,?,.,.,4.7%[14.2 µM]
CC(=O)N(CN1C(=O)CCC1=O)c1ccc(Cl)c(Cl)c1,11.2µM*,2.7%,.,7.9%,-66.4*,.
COc1cc(OC)cc(N2C(=O)CSC23C(=O)Nc2ccccc23)c1 (centres undefined),-9.7%,.,?,.,6.2,.
Cc1ccc(-c2cn3c(n2)sc2cc(C(=O)NC4CCCCC4)ccc23)cc1,8.5%,.,-4.5%[46.1 µM],.,.,.
O=C(N/N=C\c1ccc([N+](=O)[O-])o1)C1COc2ccccc2O1 (centres undefined),-5.8%,-4.3%,?,?,-84.2*,?
Cc1ccc2[nH]c(=O)c(CN(Cc3ccccc3)Cc3nnnn3C3CCCC3)cc2c1,35.3%,-2.1%,-38.1%,?,12.2,18.3µM*
COC(=O)C1CCC(=O)N1C(c1ccc(OC)cc1)c1cc(OC)c(OC)c(OC)c1 (centres undefined),0.1%,.,?,?,-80.7*,?
C/C(=N\Nc1ccc([N+](=O)[O-])cc1)c1ccc(C#N)cc1,-1.6%,-1.1%,-18.6%,5.5%,-17.8,?
CCOc1cc(-c2c(C#N)c(N)nc3c2CCc2ccccc2-3)ccc1O,?,-1.9%,?,?,-18.9,?
CCC(CC)=NNC(=O)c1ccccc1OCc1ccc(F)cc1,-21.5%,-8.4%,?,?,?,0.3%
CC1(C)C(c2ccccc2)=NC(c2ccc(Br)cc2)N1O (centres undefined),3.98µM*,1.9%,12.0%,13.9%,-19.0,?
COCc1cc(C)nc(SCC[N+](C)(C)CC(=O)c2ccc(Br)cc2)c1C#N,-1.4%,1.8%,-13.9%,31.6µM*,-0.6,6.0%[46.1 µM]
Cc1cc(NC(=O)c2ccno2)no1,-24.0%,0.6%,.,6.2%,1.6,.
O=c1c2ccccc2nc(/C=C/c2cccc(Br)c2)n1CCCO,-27.4%,-4.6%,?,?,-92.1*,?
Cn1nnnc1SCCCNCc1ccccc1OCc1ccc(Cl)cc1,-0.3%,.,-3.9%[46.1 µM],.,-15.2,?
Cc1nc2c(-c3ccccc3)c(C)nn2c(C)c1CCC(=O)NCc1ccco1,-26.1%,1.7%,.,5.0%,-97.6*,3.1%
Cc1ccc(Nc2nc(NCC3CC3)nc3ccsc23)c(C)c1,?,.,.,.,-82.1*,.
O=C1CC(c2ccc(F)cc2)CC2=C1C=Nc1ccccc1N2 (centres undefined),?,-1.0%,.,-19.6%,-31.1,?
COc1ccc(-c2cc3ccc(O)c(CN4CCC(C)CC4)c3oc2=O)cc1OC,13.3%,.,3.1%[46.1 µM],.,19.5,.
CCOc1cc(CNCc2ccncc2)cc(Br)c1OCc1ccc(F)cc1,15.8µM*,-6.2%,-18.0%,10µM*,-65.0*,?
